Screening data (PubChem)
This is one part of a sample in which hits are shown more often than they occur.
PTK2B oligo ant: antagonists of human Pyk2 oligomerization; Q14289; Q293 cells, Pyk2 FERM NanoBiT luminescence; stronger effect = lower value; z-score (the deposit names both 25 µM and 10 µM); actives 0.83% (n = 99,000); AID 1347419;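 active means Z-score of -3 or lower, scaled per plate to the spread of control and sample wells; inactive means z-score above -3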;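 further: negative z-score means lost luminescence so less FERM oligomerization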
hDAT+cocaine: changed human dopamine transporter uptake under cocaine IC80 | LLC-PK1 hDAT cells, [14C]-dopamine uptake with cocaine IC80; actives deviate in either direction | AID 449768 | B-score at 10 µM | actives 1.3% (n = 110,000);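 active means Z score or B-score, a plate-position-corrected score, falls beyond the plate's 99.7% confidence bounds, in either direction; inactive means both scores lie inside the 99.7% bounds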
Mac1 fbg inh: blocks human CD11b/CD18 adhesion to fibrinogen | K562 CD11b/CD18 adhesion to fibrinogen, ATPlite luminescence; Mn2+ added to activate the integrin | P05107+P11215 | actives 0.54% (n = 93,000) | inhibition, % at 10 µM;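 active means primary inhibition of 50% or more at 10 µM, then 40% or more on retest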
FAK blocker: blocks human focal adhesion kinase activity; actives 0.84% (n = 97,000); biochemical FAK kinase activity assay; inhibition, %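 (tested at 7 µM)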; in the data active means inhibition above about 19%
Mac1 fbg enh: CD11b/CD18-fibrinogen binding enhancement | P05107+P11215 | K562 CD11b/CD18 adhesion to fibrinogen, ATPlite luminescence | activation, % at 10 µM | actives 0.07% (n = 93,000) | AID 1499;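 active means 10 µM primary screen giving 50% or more activity, confirmed by 40% or more on retest at that dose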
D1 allo mod: allosteric modulators of human D1 dopamine receptor; HEK293 D1, CRE-luciferase, dopamine EC30 potentiation; actives deviate in either direction; B-score at 10 µM; actives 5.9% (n = 58,000);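 active means luminescence count or its row- and column-corrected plate score outside the 99.7% band of the plate's sample wells, on either side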
Target sequence (P21728 whole entry, looked up): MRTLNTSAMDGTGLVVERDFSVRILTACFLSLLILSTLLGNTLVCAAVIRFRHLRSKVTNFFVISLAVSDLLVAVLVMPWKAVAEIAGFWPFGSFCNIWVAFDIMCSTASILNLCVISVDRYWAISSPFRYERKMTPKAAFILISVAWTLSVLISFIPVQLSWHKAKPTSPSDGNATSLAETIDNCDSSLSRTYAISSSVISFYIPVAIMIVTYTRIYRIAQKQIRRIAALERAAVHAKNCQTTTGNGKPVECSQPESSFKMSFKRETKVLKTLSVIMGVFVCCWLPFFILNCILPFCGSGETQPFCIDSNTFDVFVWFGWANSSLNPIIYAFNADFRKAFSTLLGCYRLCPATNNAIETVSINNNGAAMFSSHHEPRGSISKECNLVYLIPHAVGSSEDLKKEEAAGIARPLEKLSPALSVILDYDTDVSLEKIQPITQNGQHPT
Of the large screens only hits and unclear results are named; the others gave an inactive call.

Nc1nc(-c2ccccc2)cc(C(F)(F)F)n1	D1 allo mod 27
CCCn1c(SCC(=O)N2CCCC2)nc2c1c(=O)n(C)c(=O)n2C	none (no result: D1 allo mod)
O=C1NC(=S)SC1=C1CCCC1	none (no result: D1 allo mod)
Cc1ccc(-c2nn[nH]n2)cc1	hDAT+cocaine -8.16 (no result: D1 allo mod)
Cc1nnc(-c2ccccc2)nc1N1CCOCC1	none (no result: D1 allo mod)
N#CC(C(=O)NC1CCCCC1)c1nc2ccccc2nc1N1CCCCC1 (configuration not stated)	none (no result: PTK2B oligo ant, hDAT+cocaine, Mac1 fbg inh, FAK blocker, Mac1 fbg enh)
Cc1ccc(S(=O)(=O)N2CCC(=O)N(C(COCc3cccc(C(F)(F)F)c3)Cc3ccccc3)CC2)cc1 (configuration not stated)	none (no result: PTK2B oligo ant, Mac1 fbg inh, FAK blocker, Mac1 fbg enh, D1 allo mod)
COc1cccc(NC(=O)CSc2nnc(Cc3cccs3)n2-c2ccc(C)cc2)c1	PTK2B oligo ant -3.16 (no result: D1 allo mod)
OCc1cn(-c2ccccc2)nc1-c1ccc(-c2nn(-c3ccccc3)cc2CO)cc1	none
COC(=O)[C@@]1(Cc2ccccc2)[C@H]2c3cc(C(=O)N4CCCC4)n(Cc4ccsc4Br)c3C[C@H]2CN1C(=O)c1ccccc1	none (no result: PTK2B oligo ant, Mac1 fbg inh, FAK blocker, Mac1 fbg enh, D1 allo mod)
COCCOC(=O)c1c(C)nc(SCC(=O)Nc2cccc3ccccc23)c(C#N)c1-c1ccco1	hDAT+cocaine -8.19 (no result: D1 allo mod)
O=C(Nc1ccc(N2CCOCC2)cc1)c1cnsn1	D1 allo mod -6.8 (no result: FAK blocker)
CC(C)COC(=O)c1cccc2c1-c1ccccc1/C2=N\O	FAK blocker 55 (no result: hDAT+cocaine, Mac1 fbg inh, Mac1 fbg enh, D1 allo mod)
Cc1ccc(C)n1C1CCS(=O)(=O)C1 (configuration not stated)	D1 allo mod -4.56
Cc1cccnc1Nc1nc(-c2ccc(O)cc2O)cs1	hDAT+cocaine 5.4
CCn1c(-c2ccc3ncccc3c2)n[nH]c1=S	hDAT+cocaine 3.1 (no result: Mac1 fbg inh, Mac1 fbg enh, D1 allo mod)
COc1ccc(-n2c(Cc3cccn3C)nnc2SCC(=O)Nc2ccc(C)cc2)cc1	hDAT+cocaine 2.35 (no result: PTK2B oligo ant, FAK blocker)
COc1ccc(C(=O)c2coc3ccc(O)c(CN4CCCC4)c23)cc1	none (no result: PTK2B oligo ant)
Nc1nc(CSc2nnnn2-c2ccccc2)nc(N2CCCc3ccccc32)n1	PTK2B oligo ant -4 (no result: Mac1 fbg inh, Mac1 fbg enh)
Cc1ccc(NC(=O)C2(c3ccccc3)CC2(Cl)Cl)cc1C (configuration not stated)	PTK2B oligo ant -3.2 (no result: hDAT+cocaine, Mac1 fbg inh, Mac1 fbg enh, D1 allo mod)
O=C(Nc1ccccc1)C1=C[C@@H](c2coc3ccccc3c2=O)C[C@@H](OCCCCO)O1	none (no result: PTK2B oligo ant, Mac1 fbg inh, FAK blocker, Mac1 fbg enh, D1 allo mod)
NC(=S)N/N=C/c1ccc(-c2cc(Cl)ccc2Cl)o1	PTK2B oligo ant -3 (no result: D1 allo mod)
CCOC(=O)C1=NN(C(=O)Nc2ccc(OC)cc2)C2C(=O)N(c3cccc(C(F)(F)F)c3)C(=O)C12 (configuration not stated)	none (no result: D1 allo mod)
Cc1ccc(S(=O)(=O)NC(C(=O)Oc2cc3oc(=O)cc(C)c3cc2Cl)C(C)C)cc1 (configuration not stated)	none (no result: PTK2B oligo ant, hDAT+cocaine, FAK blocker, D1 allo mod)
O=S(=O)(NCC(c1cccnc1)N1CCN(Cc2ccccc2)CC1)c1ccccc1 (configuration not stated)	none (no result: PTK2B oligo ant, Mac1 fbg inh, Mac1 fbg enh)
CC1CCCC(C)N1C(=O)c1cccc2c1-c1ccccc1/C2=N/O (configuration not stated)	PTK2B oligo ant -3.3, hDAT+cocaine 4 (no result: Mac1 fbg inh, Mac1 fbg enh, D1 allo mod)
Cc1ccc(CC(=O)Nc2ccccc2N2CCOCC2)cc1C	none (no result: D1 allo mod)
O=C1C2C3C=CC(C3)C2C(=O)N1/N=C/c1cc(Br)cc([N+](=O)[O-])c1O (configuration not stated)	hDAT+cocaine -2.8, Mac1 fbg inh 57 (no result: D1 allo mod)
O=C1C2C3C=CC(C3)C2C(=O)N1/N=C/c1cn(Cc2ccccc2)c2ccccc12 (configuration not stated)	none (no result: Mac1 fbg inh, Mac1 fbg enh, D1 allo mod)
O=C(NCc1ccccc1)c1ccc(COCC(F)(F)F)o1	none
COc1cccc(NC(=O)C(=O)N/N=C/c2cc(C)n(-c3ccc(Cl)c(Cl)c3)c2C)c1	hDAT+cocaine -4.8 (no result: D1 allo mod)
Cc1cc(/C=N\NC(=O)CC(=O)NC2CCCCC2)c(C)n1-c1ccc(Cl)c(Cl)c1	hDAT+cocaine -3.7 (no result: Mac1 fbg inh, Mac1 fbg enh, D1 allo mod)
Cc1ccc(S(=O)(=O)N2CCOCC2)cc1C(=O)N1C(=O)c2cccc(N)c2C1=O	hDAT+cocaine -6.5
CC(C)OC(=O)CSc1nc2cccnc2n1-c1ccc(F)cc1	none (no result: D1 allo mod)
CC(COc1ccccc1Cc1ccccc1)N1CCCCC1 (configuration not stated)	none (no result: PTK2B oligo ant, Mac1 fbg inh, FAK blocker, Mac1 fbg enh, D1 allo mod)
O=C(NN=C1CCCCCCCCCCC1)c1ccccc1F	none (no result: hDAT+cocaine, Mac1 fbg inh, FAK blocker, Mac1 fbg enh, D1 allo mod)
